# According to PubChem BioAssay (EPA / NIEHS):
# Activity calls are given as the source filed them. How the source made its calls: active means hit-call score of the fitted dose curve at least 0.9, where 1 is the maximum; inactive means score below 0.9.
# Experiment: APR_HepG2_NuclearSize_24hr: Apredica 24-hour HepG2 Assay for Nuclear Size (AID 2282907)
# Conditions: high-content imaging, actives raise or lower the signal
# Summary of the method: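 After fixation and permeabilization, 24-hr-treated HepG2 cells were stained with Hoechst 33342 and imaged on an ArrayScan (20x). Doses spanned 0.39–200 uM in duplicate. Nuclear diameter changes in either direction were fitted relative to 0.5% DMSO controls.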
Structure (SMILES),outcome,AC50
CC#C[C@]1(O)CC[C@H]2[C@@H]3CCC4=CC(=O)CCC4=C3[C@@H](c3ccc(N(C)C)cc3)C[C@@]21C,inactive,
CCOC(=O)CC(O)(CC(=O)OCC)C(=O)OCC,inactive,
CCCCCCCC(=O)O,inactive,
CC[C@H](c1ccc(O)cc1)[C@@H](CC)c1ccc(O)cc1,inactive,
O=c1c(-c2ccc(O)cc2)coc2cc(O)ccc12,inactive,
CCCCC(CC)COC(=O)CCCCC(=O)OCC(CC)CCCC (stereo not given),inactive,
CC(C)(C)c1cccc(C(C)(C)C)c1O,inactive,
CCCOc1sc(C(=O)N2CCC(c3cc(CN)ccc3F)CC2)c(C)c1Br,inactive,
NC(=O)N(O)[C@@H]1C=C[C@H](Oc2cccc(Oc3ccc(F)cc3)c2)C1,inactive,
NC(=O)N1C(=O)C(C(=O)c2cc(Cl)cs2)c2cc(F)c(Cl)cc21 (stereo not given),inactive,
Cc1cc(C)c(O)c(C)c1,inactive,
Nc1cccc2c(N)cccc12,inactive,
COCC(C)O (stereo not given),inactive,
c1ccc2c(c1)ccc1ccccc12,inactive,
CCCCC[C@H](O)CC(=O)CCc1ccc(O)c(OC)c1,inactive,
CC(C)CCCCCCOC(=O)CCCCC(=O)OCCCCCCC(C)C,inactive,
O=C(/C=C/c1ccc(O)cc1)CC(=O)/C=C/c1ccc(O)cc1,,68.6 µM (active)
OCCC(F)(F)C(F)(F)C(F)(F)C(F)(F)C(F)(F)C(F)(F)C(F)(F)C(F)(F)F,,75 µM (active)
C#C[C@]1(O)CC[C@H]2[C@@H]3CCC4=CC(=O)CC[C@@H]4[C@H]3CC[C@@]21C,inactive,
CCc1nn(C2CCCCC2)c2cc(C3(C#N)CCC(C(=O)O)CC3)ccc12 (stereo not given),inactive,
